Laboratory results from article PMC8384837, “Expanding the binding specificity for RNA recognition by a PUF domain”.

target: PUM1 PUF domain R5-RFK (Homo sapiens, UniProt Q14671 828-1176, C1007R;R1008F;Q1011K); assay: yeast three-hybrid, YBZ-1, SC-Leu-His + 0.5 mM 3-AT, 4 days; details: tags: N-Gal4 AD-HA kept; label: inside an RPR1-promoter hybrid RNA with tandem MS2 sites; ssRNA
Procedure, shortened: (§1)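 Pumilio-1 PUF domain libraries, randomized at the three base-contacting residues of each repeat, were co-expressed with matching RNA elements from a centromeric plasmid in strain YBZ-1, which carries a LexA–MS2 coat fusion and a HIS3 reporter. Transformants grew for four days on SC-Leu (input) or on SC-Leu-His + 0.5 mM 3-AT (selection), and the repeat regions were PCR-amplified and Illumina-sequenced. The interaction score is the log change in variant frequency from input to selection. That logarithm is base 2, with a pseudocount of 1 where a variant was absent.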

| Sequence | binding signal |
| --- | --- |
| GGCUAGAACUAGUGGAUCCCCCGGCGCCCGGCGGCUCGAGCCCGGGUAAGUGUAAAUAGUCUGCAUGCCGCCGGGCGCCAUGCCUGCAGGUCGACUCUAGAAAACAUG | 4.34 log2 enrichment (interaction score) |
| GGCUAGAACUAGUGGAUCCCCCGGCGCCCGGCGGCUCGAGCCCGGGUAAGUGUCAAUAGUCUGCAUGCCGCCGGGCGCCAUGCCUGCAGGUCGACUCUAGAAAACAUG | 5.3 log2 enrichment (interaction score) |
| GGCUAGAACUAGUGGAUCCCCCGGCGCCCGGCGGCUCGAGCCCGGGUAAGUGUUAAUAGUCUGCAUGCCGCCGGGCGCCAUGCCUGCAGGUCGACUCUAGAAAACAUG | 5.38 log2 enrichment (interaction score) |

target: PUM1 PUF domain R1-YLR (Homo sapiens, UniProt Q14671 828-1176, S863Y;R864L;Q867R); assay: as above; details: tags: N-Gal4 AD-HA kept; label: inside an RPR1-promoter hybrid RNA with tandem MS2 sites; ssRNA
Procedure, shortened: as §1

| Sequence | binding signal |
| --- | --- |
| GGCUAGAACUAGUGGAUCCCCCGGCGCCCGGCGGCUCGAGCCCGGGUAAGUGUAAAUUGUCUGCAUGCCGCCGGGCGCCAUGCCUGCAGGUCGACUCUAGAAAACAUG | 5.29 log2 enrichment (interaction score) |
| GGCUAGAACUAGUGGAUCCCCCGGCGCCCGGCGGCUCGAGCCCGGGUAAGUGUAAAUCGUCUGCAUGCCGCCGGGCGCCAUGCCUGCAGGUCGACUCUAGAAAACAUG | 3.95 log2 enrichment (interaction score) |
| GGCUAGAACUAGUGGAUCCCCCGGCGCCCGGCGGCUCGAGCCCGGGUAAGUGUAAAUGGUCUGCAUGCCGCCGGGCGCCAUGCCUGCAGGUCGACUCUAGAAAACAUG | 2.04 log2 enrichment (interaction score) |
